Giardia FBPA inh-1: inhibitors of Giardia lamblia fructose-1,6-bisphosphate aldolase. purified Giardia FBPA. AID 2451. actives 0.71% (n = 290,000). Potency, µM (top dose mostly 59.6 µM), actives largely listed as inhibitors. A8B2U2; also: nearly all actives have a fitted effect of over 55% in size
Target sequence (A8B2U2 whole entry, looked up): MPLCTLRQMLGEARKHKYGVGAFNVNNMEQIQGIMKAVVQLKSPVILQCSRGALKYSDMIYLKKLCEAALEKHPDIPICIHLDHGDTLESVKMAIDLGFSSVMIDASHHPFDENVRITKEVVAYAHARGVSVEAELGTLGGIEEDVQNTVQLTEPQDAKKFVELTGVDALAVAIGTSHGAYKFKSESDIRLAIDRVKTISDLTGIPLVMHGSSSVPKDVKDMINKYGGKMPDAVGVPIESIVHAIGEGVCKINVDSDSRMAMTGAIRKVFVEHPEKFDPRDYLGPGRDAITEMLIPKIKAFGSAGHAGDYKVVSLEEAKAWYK
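40 nM FBPA preincubated 10 min at RT with compound (up to 57.5 uM final), then substrate plus GAPDH/TPI/NAD/arsenate coupling and diaphorase/resazurin added. Fluorescence read after 20 min at RT, 525/598 nm.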
Cruzain noTriton: cruzain (T. cruzi) inhibition without detergent; AID 1476; P25779; Potency, µM, actives largely listed as inhibitors; actives 2.3% (n = 200,000); purified cruzain, Z-FR-AMC fluorescence, no detergent; also: nearly all actives have a fitted effect of over 40% in size
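Purified cruzain at 1.5 nM, pre-incubated 15 min with compound at room temperature in 100 mM sodium acetate pH 5.5, 5 mM DTT, 0.00005% Triton X-100. Reaction started with 2 uM Z-FR-AMC; AMC fluorescence increase over 60 s gives rate.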
Cruzain inh Det: inhibitors of Trypanosoma cruzi cruzain with detergent. actives 0.43% (n = 200,000). purified cruzain, Z-FR-AMC fluorescence, 0.01% Triton. P25779. Potency, µM, hits mostly inhibitors; also: nearly all actives have a fitted effect of over 40% in size
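Cysteine protease activity tested under reducing, mildly acidic conditions (100 mM sodium acetate pH 5.5, 5 mM DTT) plus 0.01% Triton X-100. Cruzain 1.5 nM; substrate Z-FR-AMC 2 uM; 15 min compound preincubation at room temperature.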
Giardia growth: inhibitors of Giardia lamblia growth | shares compounds with Giardia FBPA inh-1 | Giardia lamblia trophozoite growth inhibition | Potency, µM (highest dose often 57.5 µM), most hits filed as inhibitors | actives 5% (n = 1,500);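 also: trophozoites exposed to compound for 48 h at 37 °C; nearly all actives have a fitted effect of over 70% in size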
Mammal cell tox: counter-screen for Giardia aldolase inhibitors: mammalian cell toxicity. shares compounds with Giardia FBPA inh-1. mammalian cell viability counter-screen, qHTS. Potency, µM (top dose mostly 57.5 µM), hits mostly inhibitors. AID 2786. actives 4% (n = 1,500);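 also: Chinese hamster ovary cells used as mammalian cytotoxicity surrogate; viability measured as cellular ATP by luminescence; compound exposure lasted 48 h before reading; nearly all actives have a fitted effect of over 60% in size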
Giardia FBPA inh-2: confirmation of Giardia fructose-bisphosphate aldolase inhibitors. shares compounds with Giardia FBPA inh-1. purified Giardia aldolase enzyme activity, qHTS. Potency, µM (highest dose often 57.5 µM), usual class: inhibitors. actives 5% (n = 1,500). AID 2787; also: nearly all actives have a fitted effect of over 45% in size
Rabbit FBPA inh: rabbit FBP aldolase inhibition by Giardia aldolase hits; Rabbit muscle FBPA enzyme inhibition, selectivity counter-screen; shares compounds with Giardia FBPA inh-1; Potency, µM (doses to about 57.5 µM), most hits filed as inhibitors; AID 2794; actives 4% (n = 1,500); also: nearly all actives have a fitted effect of over 60% in size
Target sequence (P00883 whole entry, looked up): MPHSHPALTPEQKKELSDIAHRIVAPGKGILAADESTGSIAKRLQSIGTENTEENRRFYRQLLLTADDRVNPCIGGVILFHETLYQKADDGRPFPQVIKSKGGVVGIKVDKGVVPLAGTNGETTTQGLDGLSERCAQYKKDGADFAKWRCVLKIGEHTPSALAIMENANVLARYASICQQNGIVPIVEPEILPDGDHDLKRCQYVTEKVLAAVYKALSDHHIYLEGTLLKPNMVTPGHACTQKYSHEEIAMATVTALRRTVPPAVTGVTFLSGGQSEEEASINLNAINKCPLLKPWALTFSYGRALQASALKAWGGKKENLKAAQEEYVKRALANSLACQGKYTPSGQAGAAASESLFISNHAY
GAPDH coupling: counter-screen for Giardia aldolase inhibitors: GAPDH coupling enzyme; shares compounds with Giardia FBPA inh-1; GAPDH coupling enzyme counterscreen, biochemical, qHTS; Potency, µM (highest dose often 57.5 µM), usual class: inhibitors; actives 6% (n = 1,500); AID 2795; also: nearly all actives have a fitted effect of over 55% in size
Numbers stand for hits; [ ] = remark or other dose. This is one part of a sample in which hits are shown more often than they occur. Calls follow the shape of the dose curve; as a rule, active = well fitted curve in the direction sought with a large enough effect; inconclusive = small, poorly fitted or top-dose-only effect, or another doubt; inactive = no such curve, though single readings can be large; an effect the other way counts as inactive or inconclusive.

How did CC(C)(C)OC=O do in these assays?
Cruzain noTriton: inactive; Cruzain inh Det: inactive

How did CCOC(=O)c1c(-c2ccccc2)csc1NC(=S)NC do in these assays?
Giardia FBPA inh-1: inactive; Cruzain noTriton: inactive; Cruzain inh Det: inactive

What do the screens show for `COc1ccccc1-n1c(SCC(=O)N2CCOCC2)nc2ccccc2c1=O`?
Giardia FBPA inh-1: inactive

What do the screens show for `Cc1cc(C(=O)CSc2nnc(-c3ccco3)o2)c(C)n1CC1COc2ccccc2O1` (stereo not drawn)?
Giardia FBPA inh-1: inactive; Cruzain noTriton: inconclusive; Cruzain inh Det: inactive

Results for O=C(O)c1ccccc1C(=O)O ?
Cruzain noTriton: inactive; Cruzain inh Det: inactive

Results for Cc1nn(C)c2nc(NNC(=O)Nc3cc(Cl)nc(Cl)c3)cc(C(C)C)c12 ?
Giardia FBPA inh-1: inactive; Cruzain noTriton: inactive; Cruzain inh Det: inactive

What do the screens show for `Cc1ccc(SCC(c2ccccc2)N2CCN(CCc3ccccc3)CCC2=O)cc1` (stereo not drawn)?
Giardia FBPA inh-1: inactive

Results for CCN1CCN(c2cc(C)c3cc(NC(=O)/C=C/c4cccc(Cl)c4)ccc3n2)CC1 ?
Cruzain noTriton: inactive; Cruzain inh Det: inactive

What do the screens show for `CCN(CC)CCNC(=O)c1ccc(-n2c(-c3ccccc3)cc3c2CCCC3)cc1`?
Cruzain noTriton: inactive; Cruzain inh Det: inactive

Results for CCCCCSc1nnc2c(n1)[nH]c1c(C)cccc12 ?
Cruzain noTriton: inconclusive; Cruzain inh Det: inactive

Results for CN(C(=O)Nc1ccccc1)C1CCS(=O)(=O)C1 (stereo not drawn) ?
Giardia FBPA inh-1: inactive; Cruzain noTriton: inactive; Cruzain inh Det: inactive

How did O=C1CCCC2[C@@H]3CCC[N@+]4([O-])CCC[C@H](CN12)C34 (stereo partly drawn) do in these assays?
Giardia FBPA inh-1: inactive; Cruzain noTriton: inactive; Cruzain inh Det: inactive

What do the screens show for `CCc1nnc(NC(=O)c2ccc(S(=O)(=O)N3CCc4ccccc4C3)cc2)s1`?
Giardia FBPA inh-1: inactive; Cruzain noTriton: inconclusive; Cruzain inh Det: inactive

How did O=C(O)c1ccc[nH]c1=S do in these assays?
Giardia FBPA inh-1: 4.46µM; Giardia growth: inactive; Mammal cell tox: inactive; Giardia FBPA inh-2: inactive; Rabbit FBPA inh: inactive; GAPDH coupling: inactive

What do the screens show for `O=C(NCCO)c1cc2ccccc2cc1O`?
Giardia FBPA inh-1: 2µM; Cruzain noTriton: inactive; Cruzain inh Det: inactive; Giardia growth: inactive; Mammal cell tox: inactive; Giardia FBPA inh-2: inconclusive; Rabbit FBPA inh: inconclusive; GAPDH coupling: inconclusive

How did C[C@H](Cc1nc2c(cnn2-c2ccccc2Cl)c(=O)[nH]1)C(F)(F)F do in these assays?
Giardia FBPA inh-1: inactive

What do the screens show for `COc1ccc(-c2onc(C)c2C)cc1S(=O)(=O)N1CCc2ccccc21`?
Cruzain noTriton: inactive; Cruzain inh Det: inactive

How did O=c1c2ccccc2[se]n1-c1ccccc1 do in these assays?
Giardia FBPA inh-1: 7.92µM; Cruzain noTriton: inactive; Cruzain inh Det: inconclusive; Giardia growth: 20µM; Mammal cell tox: inconclusive; Giardia FBPA inh-2: inconclusive; Rabbit FBPA inh: 22.4µM; GAPDH coupling: inactive

Results for CCc1cc2c(cc3c(=O)n(CC(=O)N4CCCCC4)nc(CC)n32)s1 ?
Cruzain noTriton: inactive; Cruzain inh Det: inactive

What do the screens show for `CC(C)COc1ccc(C(=O)N2CCC(c3nc4ccccc4s3)CC2)cc1`?
Cruzain noTriton: inactive; Cruzain inh Det: inactive

How did CCOc1cc(C=O)cc(N=Nc2cccc([N+](=O)[O-])c2)c1O do in these assays?
Giardia FBPA inh-1: 12.6µM; Giardia growth: inconclusive; Mammal cell tox: inactive; Giardia FBPA inh-2: inactive; Rabbit FBPA inh: inactive; GAPDH coupling: inactive

How did CC1CCN(S(=O)(=O)c2nnc(NC(=O)c3cccc([N+](=O)[O-])c3)s2)CC1 do in these assays?
Giardia FBPA inh-1: 14µM; Giardia growth: inactive[10.4 µM]; Mammal cell tox: inactive; Giardia FBPA inh-2: 16µM; Rabbit FBPA inh: 25µM; GAPDH coupling: 16µM

Results for Nc1c(-c2cccs2)cnn1-c1nc(-c2ccc(F)cc2)cs1 ?
Giardia FBPA inh-1: inactive; Cruzain noTriton: inactive; Cruzain inh Det: inactive

How did O=C(c1ccc(Nc2nccc(-c3cc4ccccc4s3)n2)cc1)N1CCC(N2CCCC2)CC1 do in these assays?
Giardia FBPA inh-1: inactive

Results for O=C(CN1CCOCC1)Nc1c2c(nc3ccccc13)N(Cc1ccccc1)CC2 ?
Giardia FBPA inh-1: 16µM; Cruzain noTriton: inactive; Cruzain inh Det: inactive; Giardia growth: inconclusive; Mammal cell tox: inactive; Giardia FBPA inh-2: inactive; Rabbit FBPA inh: inactive; GAPDH coupling: inactive

How did Cc1ccccc1-n1c(N)c(C(=O)Nc2ccc(F)cc2)sc1=S do in these assays?
Giardia FBPA inh-1: inactive

Results for O=C(COc1cccnc1[N+](=O)[O-])N1CCN(C(=O)c2ccco2)CC1 ?
Giardia FBPA inh-1: 17.7µM; Giardia growth: inactive[10.4 µM]; Mammal cell tox: inactive; Giardia FBPA inh-2: inactive; Rabbit FBPA inh: inactive; GAPDH coupling: inactive

What do the screens show for `CCc1cccc(C)c1NC(=O)c1cc(C)nc2c1c(C)nn2-c1cccc(Cl)c1C`?
Cruzain noTriton: inactive; Cruzain inh Det: inactive

How did Cc1ccc(NC(=O)[C@@H](c2ccccc2)N2Cc3ccccc3C2=O)cc1F do in these assays?
Cruzain noTriton: inactive; Cruzain inh Det: inactive

How did COCCCn1c(-c2ccco2)nc2ccccc2c1=O do in these assays?
Giardia FBPA inh-1: inactive; Cruzain noTriton: inactive; Cruzain inh Det: inactive

How did CNC(=S)NNS(=O)(=O)c1ccc(OC)cc1OC do in these assays?
Giardia FBPA inh-1: 19.9µM; Giardia growth: inactive; Mammal cell tox: inactive; Giardia FBPA inh-2: inactive; Rabbit FBPA inh: inactive; GAPDH coupling: inactive

Results for O=C(O)CC1OCC=C2CN3CCC45C6=CC(=O)C(=O)C([N+](=O)[O-])=C6NC4C1C2CC35 (stereo not drawn) ?
Giardia FBPA inh-1: 1.3µM; Giardia growth: 13µM; Mammal cell tox: inactive; Giardia FBPA inh-2: 4.5µM; Rabbit FBPA inh: 8.9µM; GAPDH coupling: 4µM

How did CCOC(=O)N1CCc2c(sc3c2c(=O)n(-c2ccc(F)cc2)c(=O)n3CC(=O)c2ccccc2)C1 do in these assays?
Cruzain noTriton: inactive; Cruzain inh Det: inactive

How did CC[N+](=O)[O-] do in these assays?
Cruzain noTriton: inactive; Cruzain inh Det: inactive

Results for N#CCSc1nc2ccccc2c(=O)n1CC1CCCC1 ?
Giardia FBPA inh-1: inactive

Results for COc1ccc(Cn2c(O)c(C=Nc3ccccc3C(=O)O)c3ccccc3c2=O)cc1 ?
Giardia FBPA inh-1: inactive

What do the screens show for `COc1ccc(NC(=S)N(CCCN2CCOCC2)C(C)c2cc3cccc(OC)c3o2)cc1` (stereo not drawn)?
Giardia FBPA inh-1: 11µM; Giardia growth: inconclusive; Mammal cell tox: inactive; Giardia FBPA inh-2: inactive; Rabbit FBPA inh: inactive; GAPDH coupling: inactive

What do the screens show for `CCN(CC)C(=O)c1sc2c(c1C)c(=O)n(CCc1ccccc1)c(=O)n2Cc1ccc(F)cc1Cl`?
Cruzain noTriton: inactive; Cruzain inh Det: inactive

What do the screens show for `CC(=O)Nc1ccc(S(=O)(=O)NNC(=S)NCC2CCCO2)cc1` (stereo not drawn)?
Giardia FBPA inh-1: 13µM; Giardia growth: inactive; Mammal cell tox: inactive; Giardia FBPA inh-2: inactive; Rabbit FBPA inh: inactive; GAPDH coupling: inactive

Screens deposited in PubChem BioAssay by National Center for Advancing Translational Sciences (NCATS).
